In PubChem BioAssay (Tox21):
Several values for one entry are separate records, joined by “and”; a condition that tells them apart may be missing. Identical values can stand only once. Records with an inconclusive call do not appear. A call without a number means that no potency is given here. Some compounds were tested as several samples or in several runs, with calls that do not always agree. Activity calls are given as the source filed them. Unless noted, the call rests on the fitted dose curve; in most records, active means well fitted curve in the direction sought with a large enough effect in the repeat runs; inconclusive means weak or mixed curves; inactive means no such curve, though single readings can be large; an effect the other way counts as inactive or inconclusive.

Assays:
[1] = qHTS assay to identify small molecule antagonists of the thyroid receptor (TR) signaling pathway - cell viability counter screen (AID 743064); further: nearly all actives have a fitted effect of over 50% in size; further: potency means the concentration at half of the fitted maximal effect
Summary of the method: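 Same-well viability check: GH3.TRE-Luc cells stimulated with 1 nM T3 alongside test compound for 23.5 h, followed by CellTiter-Fluor fluorescence.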

[2] = qHTS assay to identify small molecule antagonists of the thyroid receptor (TR) signaling pathway (AID 743065); further: nearly all actives have a fitted effect of over 55% in size; further: potency means the concentration at half of the fitted maximal effect; on activity, negative = inhibition: series mostly up to about 70 µM
Summary of the method: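 GH3.TRE-Luc rat pituitary cells carrying two TR response elements driving luciferase were plated for 4 h, given compound plus 1 nM T3 (final), and incubated 23.5 h at 37 C. ONE-Glo luminescence measured reporter inhibition; CellTiter-Fluor fluorescence tracked cytotoxicity.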

[3] = system: thyroid hormone receptor (rat, GH3 cells); experiment: qHTS assay to identify small molecule agonists of the thyroid receptor (TR) signaling pathway (AID 743066; calls by dose curve)
[4] = qHTS assay to identify small molecule antagonists of the estrogen receptor alpha (ER-alpha) signaling pathway - cell viability counter screen (AID 743074; calls by dose curve; further: nearly all actives have a fitted effect of over 45% in size)
[5] = qHTS assay to identify small molecule antagonists of the estrogen receptor alpha (ER-alpha) signaling pathway using the BG1 cell line - cell viability counter screen (AID 743081);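 further: compound given together with 17beta-estradiol as the ER stimulus; series mostly up to about 70 µM; nearly all actives have a fitted effect of over 45% in size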
[6] = target: Estrogen receptor (Homo sapiens) (UniProt P03372); experiment: qHTS assay to identify small molecule antagonists of the estrogen receptor alpha (ER-alpha) signaling pathway (AID 743069; active means well fitted curve in the direction sought with a large enough effect in the signal ratio in the repeat runs, not every such curve was filed as active; the % refers to the signal ratio)
Estrogen receptor (Homo sapiens), sequence (P03372 whole entry, looked up): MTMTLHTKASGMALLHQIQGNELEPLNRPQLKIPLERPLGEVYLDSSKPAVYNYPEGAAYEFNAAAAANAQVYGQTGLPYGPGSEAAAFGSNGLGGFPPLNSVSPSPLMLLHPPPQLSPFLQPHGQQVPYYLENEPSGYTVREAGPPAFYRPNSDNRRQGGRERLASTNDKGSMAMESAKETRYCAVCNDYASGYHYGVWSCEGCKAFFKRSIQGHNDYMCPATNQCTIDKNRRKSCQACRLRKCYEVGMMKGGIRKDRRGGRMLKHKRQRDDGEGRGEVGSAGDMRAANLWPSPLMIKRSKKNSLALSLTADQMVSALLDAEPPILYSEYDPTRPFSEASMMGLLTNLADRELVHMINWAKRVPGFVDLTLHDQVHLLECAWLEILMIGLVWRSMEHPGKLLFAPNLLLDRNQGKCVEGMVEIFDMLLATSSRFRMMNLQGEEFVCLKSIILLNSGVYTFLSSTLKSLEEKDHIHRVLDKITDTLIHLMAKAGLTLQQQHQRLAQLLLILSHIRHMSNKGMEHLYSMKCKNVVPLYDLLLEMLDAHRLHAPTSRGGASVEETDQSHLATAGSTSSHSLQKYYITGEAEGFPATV
Summary of the method: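 Screening used a UAS-driven beta-lactamase reporter integrated into HEK293 cells expressing ER-alpha, stimulated with 17beta-estradiol alongside test compounds over 18 hr at 37C; signal came from LiveBLAzer B/G FRET fluorescence.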

[7] = target: Estrogen receptor (Homo sapiens) (UniProt P03372); experiment: qHTS assay to identify small molecule agonists of the estrogen receptor alpha (ER-alpha) signaling pathway (AID 743075; calls by dose curve)
[8] = target: Estrogen receptor (Homo sapiens) (UniProt P03372); experiment: qHTS assay to identify small molecule agonists of the estrogen receptor alpha (ER-alpha) signaling pathway using the BG1 cell line (AID 743079); further: nearly all actives have a fitted effect of over 20% in size; further: potency means the concentration at half of the fitted maximal effect
[9] = qHTS assay to identify small molecule antagonists of the estrogen receptor alpha (ER-alpha) signaling pathway using the BG1 cell line (AID 743080; calls by dose curve; further: nearly all actives have a fitted effect of over 25% in size; further: potency means the concentration at half of the fitted maximal effect)
Summary of the method: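 Antagonist mode: compounds in DMSO were pinned onto BG1-Luc-4E2 cells alongside 17beta-estradiol agonist, incubated 21.5 h, and ERE-driven luciferase measured with ONE-Glo. Cytotoxicity was multiplexed using CellTiter-Fluor fluorescence.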

Aromatase (Homo sapiens) = Aromatase (Homo sapiens) (UniProt P11511); experiment: qHTS assay to identify aromatase inhibitors (AID 743083); further: nearly all actives have a fitted effect of over 55% in size; further: potency means the concentration at half of the fitted maximal effect; on activity, negative = inhibition: series mostly up to about 70 µM
Aromatase (Homo sapiens), sequence (P11511 whole entry, looked up): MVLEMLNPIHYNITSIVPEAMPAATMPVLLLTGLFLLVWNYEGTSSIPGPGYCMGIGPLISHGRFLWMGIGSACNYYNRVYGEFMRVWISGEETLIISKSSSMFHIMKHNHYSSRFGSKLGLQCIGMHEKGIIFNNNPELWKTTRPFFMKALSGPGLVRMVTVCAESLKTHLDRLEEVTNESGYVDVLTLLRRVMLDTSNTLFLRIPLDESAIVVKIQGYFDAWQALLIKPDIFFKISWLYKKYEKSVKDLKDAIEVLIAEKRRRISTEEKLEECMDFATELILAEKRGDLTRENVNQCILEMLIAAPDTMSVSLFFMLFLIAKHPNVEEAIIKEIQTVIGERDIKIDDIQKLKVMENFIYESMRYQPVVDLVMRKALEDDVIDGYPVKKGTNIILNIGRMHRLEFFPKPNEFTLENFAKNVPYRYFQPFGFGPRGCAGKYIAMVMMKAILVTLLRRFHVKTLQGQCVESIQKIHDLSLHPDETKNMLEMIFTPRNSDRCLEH

SMILES | Potency [1] | Potency [2] | Potency [3] | outcome [4] | Potency [5] | Potency [6] | Potency [7] | Potency [8] | Potency [9] | Potency (Aromatase (Homo sapiens)) | activity change, negative = cytotoxic [1] | activity, negative = inhibition [2]
CN(C)CCC(c1ccccc1)c1ccccn1 (centres undefined) | inactive | inactive | inactive | inactive | inactive |  |  |  |  |  |  | 
O=[N+]([O-])c1ccc(/C=C/c2ccc([N+](=O)[O-])cc2S(=O)(=O)O)c(S(=O)(=O)O)c1 | inactive | inactive | inactive | inactive | inactive | inactive | inactive | inactive | inactive | inactive |  | 
CCOC(=O)NNc1nncc2ccccc12 | inactive | inactive | inactive | inactive | inactive | inactive | inactive | inactive | inactive | inactive |  | 
C/C=C1/CC2C=CC1C2 (centres undefined) | inactive | inactive | inactive | inactive | inactive | inactive | inactive | inactive | inactive | inactive |  | 
COc1ccc2cc([C@H](C)C(=O)O)ccc2c1 | inactive | inactive | inactive | inactive | inactive |  |  |  |  |  |  | 
CC(=O)Nc1ccccc1 | inactive | inactive | inactive | inactive | inactive | inactive | inactive | inactive | inactive | inactive |  | 
CCN(CC)CCCC(C)Nc1ccnc2cc(Cl)ccc12 (centres undefined) |  | 26.6 µM (active) | inactive | inactive | inactive | inactive | inactive | inactive | inactive | inactive | -23.7% [at 8.44 µM] (inactive) | -19.4% [at 8.44 µM] (inactive)
CN(C)CCCN | inactive | inactive | inactive | inactive | inactive | inactive | inactive | inactive | inactive | inactive |  | 
O=S(=O)(O)c1ccc2ccccc2c1 | inactive | inactive | inactive | inactive | inactive | inactive | inactive | inactive | inactive | inactive |  | 
O=c1[nH]c(=O)n([C@H]2C[C@H](O)[C@@H](CO)O2)cc1Br | inactive | inactive | inactive | inactive | inactive | inactive | inactive |  |  | inactive |  | 
Oc1cccc2ccccc12 | inactive | inactive | inactive | inactive | inactive |  |  |  |  |  |  | 
CC(O)COCC(C)O (centres undefined) | inactive | inactive | inactive |  | inactive | inactive | inactive | inactive | inactive | inactive |  | 
Cc1cc(C)c(C)cc1C | inactive | inactive | inactive | inactive | inactive | inactive | inactive | inactive | inactive | inactive |  | 
C=C(C)C(=O)Nc1ccc(Cl)c(Cl)c1 | inactive | 49.1 µM (active) and 54.3 µM (active) | inactive | inactive | inactive | inactive | inactive | inactive | 69.3 µM (active) and 68.3 µM (active) | inactive |  | 
O=C(O)c1cc(O)c(O)c(O)c1 | inactive and 55 µM (active) | inactive | inactive | inactive | inactive | inactive | inactive | inactive | inactive | inactive |  | 
C#CCN(C)Cc1ccccc1 | inactive | inactive | inactive | inactive | inactive | inactive | inactive | inactive | inactive | inactive |  | 
CCC(O)OC(O)CC (centres undefined) | inactive | inactive | inactive | inactive | inactive | inactive | inactive | inactive | inactive | inactive |  | 
O=C(O)CC(C(=O)O)C(CC(=O)O)C(=O)O (centres undefined) | inactive | inactive | inactive | inactive | inactive | inactive | inactive | inactive | inactive | inactive |  | 
CCCCCCCC(=O)OC | inactive | inactive | inactive | inactive | inactive | inactive | inactive | inactive | inactive | inactive |  | 
COc1cc(Cc2cnc(N)nc2N)cc(OC)c1OC | inactive | inactive | inactive | inactive | inactive | inactive | inactive | inactive | inactive | inactive |  | 
Cc1ccc2oc(=O)ccc2c1 | inactive | inactive | inactive | inactive | inactive | inactive | inactive | inactive | inactive | inactive |  | 
CCCCC(CC)COC(=O)CCCCC(=O)OCC(CC)CCCC (centres undefined) | inactive | inactive | inactive | inactive | inactive | inactive | inactive | inactive | inactive | inactive |  | 
CC[C@H](C)C(=O)O[C@H]1C[C@@H](C)C=C2C=C[C@H](C)[C@H](CC[C@@H]3C[C@@H](O)CC(=O)O3)[C@H]21 | 62 µM (active) and 60.8 µM (active) | 62 µM (active) and 54.2 µM (active) | inactive | inactive | inactive | inactive | inactive | inactive |  | 11.9 µM (active) and 34.9 µM (active) and 27.2 µM (active) |  | 
Fc1ccc(Br)cc1 | inactive | inactive | inactive | inactive | inactive | inactive | inactive | inactive | inactive | inactive |  | 
CC(=O)Nc1cccc(O)c1 | inactive | inactive | inactive | inactive | inactive | inactive | inactive | inactive | inactive | inactive |  | 

SMILES | Potency [1] | Potency [2] | Potency [3] | outcome [4] | Potency [5] | Potency [6] | Potency [7] | Potency [8] | Potency [9] | Potency (Aromatase (Homo sapiens)) | activity change, negative = cytotoxic [1] | activity, negative = inhibition [2]
CCCCCCCCCC | inactive | inactive | inactive | inactive | inactive | inactive | inactive | inactive | inactive | inactive |  | 
CC(=O)OCC(=O)[C@@]12N=C(C)O[C@@H]1C[C@H]1[C@@H]3CCC4=CC(=O)C=C[C@]4(C)[C@H]3[C@@H](O)C[C@@]12C | inactive | inactive | inactive | inactive | inactive |  | inactive | 16.8 µM (active) |  | inactive |  | 
O=C(O)CCCCCCCCCCC(=O)O | inactive | inactive | inactive | inactive | inactive | inactive | inactive | inactive and 61.1 µM (active) | inactive | inactive |  | 
O=C(O)c1ccc2c(c1)C(=O)OC2=O | inactive | inactive | inactive |  | inactive | inactive | inactive | inactive | inactive | inactive |  | 
CCc1cccc(C)c1N | inactive | inactive | inactive | inactive | inactive | inactive | inactive | inactive | inactive | inactive |  | 
O=C(OCCOCCOC(=O)c1ccccc1)c1ccccc1 | inactive | inactive | inactive | inactive | inactive | inactive | inactive | inactive | inactive | inactive |  | 
CC1=CCC2CC1C2(C)C (centres undefined) | inactive | inactive | inactive | inactive | inactive | inactive | inactive | inactive | inactive | inactive |  | 
Cc1cccc(O)c1 | inactive | inactive | inactive |  | inactive | inactive | inactive | inactive | inactive | inactive |  | 
CC(C)CC(=O)CC(C)C | inactive | inactive | inactive | inactive | inactive |  |  |  |  |  |  | 
c1c[nH]cn1 | inactive | inactive | inactive | inactive | inactive | inactive | inactive | inactive | inactive | inactive |  | 
COS(C)(=O)=O | inactive | inactive | inactive | inactive | inactive | inactive | inactive | inactive | inactive | inactive |  | 
CN(C)CCC(c1ccc(Cl)cc1)c1ccccn1 (centres undefined) | 24.4 µM (active) and 30.6 µM (active) | 48.7 µM (active) and 48.6 µM (active) | inactive | inactive | inactive |  |  |  |  |  |  | 
CCCCCCCCCCCCS | inactive | inactive | inactive | inactive | inactive | inactive | inactive | inactive | inactive | inactive |  | 
OCC(CO)(CBr)CBr | inactive | inactive | inactive | inactive | inactive |  |  |  |  | inactive |  | 
COc1ccc(Cl)cc1C(=O)NCCc1ccc(S(=O)(=O)NC(=O)NC2CCCCC2)cc1 | inactive | inactive | inactive | inactive | inactive |  |  |  |  | inactive |  | 
C[Si](O[Si](C)(C)C)O[Si](C)(C)C | inactive | inactive | inactive | inactive | inactive |  |  |  |  | inactive |  | 
O=C=NCCCCCCN=C=O | inactive |  | inactive | inactive | inactive | inactive | inactive | inactive | inactive | inactive |  | 
O=c1[nH]nnc2ccccc12 | inactive | inactive | inactive | inactive | inactive |  |  |  |  | inactive |  | 
Cc1ccc(S(N)(=O)=O)cc1 | inactive | inactive | inactive | inactive | inactive |  |  |  |  | inactive |  | 
c1ccc2c(c1)ccc1ccccc12 | inactive |  | inactive | inactive | inactive | inactive | inactive | inactive | inactive | inactive |  | 
C=CCOC(=O)c1ccccc1C(=O)OCC=C | inactive |  | inactive | inactive | inactive | inactive | inactive | inactive | inactive |  |  | 
CCCCOC(=O)COc1ccc(Cl)cc1Cl | inactive | inactive | inactive | inactive | inactive |  |  |  |  | inactive |  | 
O=C1CCC(N2C(=O)c3ccccc3C2=O)C(=O)N1 (centres undefined) | inactive | inactive | inactive | inactive | inactive |  |  |  |  | inactive |  | 
CCCCCCCCCCCCCCO | inactive |  | inactive | inactive | inactive | inactive | inactive | inactive | inactive | inactive |  | 
CC(=O)c1ccccc1 | inactive |  | inactive | inactive | inactive | inactive | inactive | inactive | inactive | inactive |  | 
